According to PubChem BioAssay (EPA / NIEHS):
“And” between values parts separate entries of the source, which are not always exact repeats. Identical values can stand only once. Inconclusive results are not listed. A structure can be active in one record and inactive in another. The source made the active and inactive calls. The calls were made as follows, unless noted: active = hit-call score of the fitted dose curve at least 0.9, where 1 is the maximum; inactive = score below 0.9.

What was measured:
[1] = target: human RAR-related Orphan Receptor beta (RORb), RORB (gene 6096) (UniProt Q92753); test: ATG_RORb_TRANS: Attagene TRANS-FACTORIAL HepG2 Assay for human RAR-related Orphan Receptor beta (RORb) (AID 2283010; active = hit-call score of the fitted dose curve at least 0.9, where 1 is the maximum)
How it was run: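 Transfect HepG2 with multiple GAL4-UAS reporter transcription units; dose chemicals for 24 h; isolate RNA, reverse-transcribe and PCR-amplify reporter sequences; label, digest and resolve fragments by capillary electrophoresis; fit increases relative to DMSO.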

[2] = target: human RAR-related Orphan Receptor gamma (RORg), RORC (gene 6097) (UniProt P51449); test: ATG_RORg_TRANS: Attagene TRANS-FACTORIAL HepG2 Assay for human RAR-related Orphan Receptor gamma (RORg) (AID 2283011; active = hit-call score of the fitted dose curve at least 0.9, where 1 is the maximum)
How it was run: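 First, HepG2 liver cells were transfected with GAL4-UAS-driven reporter constructs and the RORg-Gal4 fusion. Next, they were treated with chemical for 24 h. Finally, reporter mRNA was quantified by RT-PCR and capillary electrophoresis, with upward activity fitted against DMSO.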

[3] = read-out: E-selectin (Homo sapiens) (UniProt P16581); test: BSK_3C_Eselectin: BioMAP Diversity Plus: 3C Assay for Eselectin Biomarker Activity (AID 2283015); conditions: primary human endothelial cells (HUVEC); actives raise or lower the signal
How it was run: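 ELISA read-out of E-selectin on endothelial monolayers after 24 h chemical treatment. Human umbilical vein primary cells served as the system, with DMSO defining baseline activity for bidirectional fitting.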

[4] = read-out: Interleukin-1 alpha (IL1a), IL1A (gene 3552); test: BSK_BE3C_IL1a: BioMAP Diversity Plus: BE3C Assay for Interleukin-1 alpha (IL1a) Biomarker Activity (AID 2283016); conditions: primary human bronchial epithelial cells; actives raise or lower the signal
How it was run: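 Signal from IL-1a ELISA, taken 24 h after chemical dosing of human bronchial epithelial cells, is compared with DMSO as baseline using bidirectional curve fitting.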

[5] = read-out: Monocyte Chemoattractant Protein-1 (MCP1), CCL2 (gene 6347); test: BSK_3C_MCP1: BioMAP Diversity Plus: 3C Assay for Monocyte Chemoattractant Protein-1 (MCP1) Biomarker Activity (AID 2283017); conditions: primary human endothelial cells (HUVEC); actives raise or lower the signal
How it was run: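 ELISA read-out of MCP-1 from human umbilical vein endothelial cell cultures harvested 24 h post-dosing. Gain or loss of signal was fitted relative to DMSO.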

[6] = read-out: Monocyte Chemoattractant Protein-1 (MCP1), CCL2 (gene 6347); test: BSK_4H_MCP1: BioMAP Diversity Plus: 4H Assay for Monocyte Chemoattractant Protein-1 (MCP1) Biomarker Activity (AID 2283018); conditions: primary human endothelial cells (HUVEC); actives raise or lower the signal
How it was run: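 Endothelial cells from umbilical vein were treated with test chemical, then after 24 h MCP-1 levels were quantified by ELISA; endpoint values came from bidirectional fitting with DMSO as baseline of activity.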

[7] = read-out: Interleukin-8 (IL8), CXCL8 (gene 3576); test: BSK_3C_IL8: BioMAP Diversity Plus: 3C Assay for Interleukin-8 (IL8) Biomarker Activity (AID 2283020); conditions: primary human endothelial cells (HUVEC); actives raise or lower the signal
How it was run: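 Endothelial primary cells of human umbilical vein origin are dosed with chemical; after 24 h the IL-8 biomarker is measured by ELISA, and concentration–response is fitted in both directions versus DMSO.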

[8] = read-out: Monokine induced gamma interferon (MIG), CXCL9 (gene 4283); test: BSK_3C_MIG: BioMAP Diversity Plus: 3C Assay for Monokine induced gamma interferon (MIG) Biomarker Activity (AID 2283021); conditions: primary human endothelial cells (HUVEC); actives raise or lower the signal;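 as to AC50: MIG protein level measured by immunoassay in the treated endothelial cultures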
How it was run: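 Endothelial primary cells (human umbilical vein) are dosed with test chemical in the 3C system. MIG levels are measured by ELISA at 24 h and fitted in both directions relative to DMSO.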

[9] = target: human Vitamin D Receptor (VDR), VDR (gene 7421) (UniProt P11473); test: ATG_VDR_TRANS: Attagene TRANS-FACTORIAL HepG2 Assay for human Vitamin D Receptor (VDR) (AID 2283022; active = hit-call score of the fitted dose curve at least 0.9, where 1 is the maximum)
How it was run: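 Steps: transfect HepG2 with GAL4-UAS-driven reporter constructs; dose compounds 24 h; isolate RNA, reverse-transcribe, PCR-amplify with 6-FAM-labelled primer extension and HpaI digestion; quantify fragments by capillary electrophoresis relative to DMSO.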

[10] = BSK_3C_SRB: Viability Assessment in the BioMAP Diversity Plus: 3C Assay (AID 2283023); conditions: primary human endothelial cells (HUVEC);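 also: fitted both ways against DMSO so a hit may be signal rise or drop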
How it was run: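 Absorbance at 560 nm of sulforhodamine B-stained (0.1%) total protein served as a cytotoxicity readout in human umbilical vein endothelial cells, 24 h after chemical treatment. Signal was fitted bidirectionally relative to DMSO.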

[11] = read-out: Matrix Metallopeptidase 1 (MMP1), MMP1 (gene 4312); test: BSK_BE3C_MMP1: BioMAP Diversity Plus: BE3C Assay for Matrix Metallopeptidase 1 (MMP1) Biomarker Activity (AID 2283024); conditions: primary human bronchial epithelial cells; actives raise or lower the signal
How it was run: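 MMP1 signal, measured by ELISA after a 24 h chemical exposure of human primary bronchial epithelial cells, is analysed with bidirectional fitting using DMSO as negative control.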

[12] = BSK_3C_Vis: BioMAP Diversity Plus: 3C Assay for Morphology Visualization (AID 2283025); conditions: primary human endothelial cells (HUVEC);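 also: fitted both ways so gain or loss versus DMSO counts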
How it was run: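 Morphology read by light microscopy serves as a background control for the multiplexed 3C assay in human umbilical vein endothelial cells, taken 24 h after dosing, with DMSO as the negative control and bidirectional curve fitting.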

[13] = read-out: Pselectin, SELP (gene 6403); test: BSK_4H_Pselectin: BioMAP Diversity Plus: 4H Assay for Pselectin Biomarker Activity (AID 2283026); conditions: primary human endothelial cells (HUVEC); actives raise or lower the signal
How it was run: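 Endothelial primary cells (human umbilical vein) are dosed, incubated 24 h, and assayed for surface P-selectin by ELISA; responses in either direction are fitted relative to the DMSO negative control.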

[14] = BSK_4H_SRB: Viability Assessment in the BioMAP Diversity Plus: 4H Assay (AID 2283027); conditions: primary human endothelial cells (HUVEC);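 also: cells exposed to compound for 24 h before staining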;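 as to AC50: curves fitted both ways versus DMSO so AC50 may be loss or gain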
How it was run: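 Cytotoxicity readout: sulforhodamine B (0.1%) staining of total protein after 10% TCA fixation, measured at 560 nm in human umbilical vein endothelium at 24 h. DMSO set the baseline; fitting was bidirectional.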

[15] = BSK_BE3C_SRB: Viability Assessment in the BioMAP Diversity Plus: BE3C Assay (AID 2283028); conditions: primary human bronchial epithelial cells;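 as to AC50: fitted both ways so AC50 may mark signal gain or loss versus DMSO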
How it was run: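 Cells (human bronchial epithelial, primary) are treated with chemicals, and after 24 h the parallel cultures are fixed in 10% TCA. These are then stained with 0.1% SRB and read at 560 nm. Gain or loss of signal is fitted relative to DMSO.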

[16] = read-out: Thrombomodulin, THBD (gene 7056); test: BSK_3C_Thrombomodulin: BioMAP Diversity Plus: 3C Assay for Thrombomodulin Biomarker Activity (AID 2283029); conditions: primary human endothelial cells (HUVEC); actives raise or lower the signal
How it was run: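 Endothelial cells from umbilical vein are dosed with test chemical and incubated 24 h. Thrombomodulin is then quantified by ELISA, with DMSO serving as negative control and activity baseline.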

[17] = target: Retinoic acid receptor RXR-alpha (Homo sapiens) (UniProt P19793); test: ATG_RXRa_TRANS: Attagene TRANS-FACTORIAL HepG2 Assay for human Retinoid X Receptor alpha (RXRa) (AID 2283012; active = hit-call score of the fitted dose curve at least 0.9, where 1 is the maximum)
How it was run: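 Measures exogenous chimeric NR-GAL4 activity in transfected HepG2 liver cells after 24 h of dosing. Induced reporter mRNA was detected by RT-PCR with capillary electrophoresis, and gain of signal was analysed against DMSO.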

[18] = target: human Retinoid X Receptor beta (RXRb), RXRB (gene 6257) (UniProt P28702); test: ATG_RXRb_TRANS: Attagene TRANS-FACTORIAL HepG2 Assay for human Retinoid X Receptor beta (RXRb) (AID 2283013; active = hit-call score of the fitted dose curve at least 0.9, where 1 is the maximum)
How it was run: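 Chimeric receptor-Gal4 activity was assessed in transiently transfected human HepG2 cells after 24 h exposure. Transcripts from GAL4-UAS reporters were quantified by fluorescent RT-PCR and capillary electrophoresis, with DMSO as negative control and baseline.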

[19] = target: human Thyroid Receptor alpha (THRa1), THRA (gene 7067) (UniProt P10827); test: ATG_THRa1_TRANS: Attagene TRANS-FACTORIAL HepG2 Assay for human Thyroid Receptor alpha (THRa1) (AID 2283014; active = hit-call score of the fitted dose curve at least 0.9, where 1 is the maximum)
How it was run: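 Reporter transcript induction, read by capillary electrophoresis of 6-FAM-labelled RT-PCR products, reflects activity of a transfected THRa1-Gal4 fusion in HepG2 liver cells. Cells were dosed for 24 h; activity was fitted in the positive direction against DMSO.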

[20] = read-out: Human Leukocyte Antigen - DR isotype (HLADR), HLA-DRA (gene 3122); test: BSK_3C_HLADR: BioMAP Diversity Plus: 3C Assay for Human Leukocyte Antigen - DR isotype (HLADR) Biomarker Activity (AID 2283019); conditions: primary human endothelial cells (HUVEC); actives raise or lower the signal
How it was run: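 ELISA readout of surface HLA-DR on human umbilical vein endothelium, taken 24 h after chemical treatment. Gain- and loss-of-signal were both fitted relative to DMSO.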

Measured: AC50

Sequence of human Vitamin D Receptor (VDR), VDR (gene 7421) (P11473 whole entry, looked up, the tested form may be a part): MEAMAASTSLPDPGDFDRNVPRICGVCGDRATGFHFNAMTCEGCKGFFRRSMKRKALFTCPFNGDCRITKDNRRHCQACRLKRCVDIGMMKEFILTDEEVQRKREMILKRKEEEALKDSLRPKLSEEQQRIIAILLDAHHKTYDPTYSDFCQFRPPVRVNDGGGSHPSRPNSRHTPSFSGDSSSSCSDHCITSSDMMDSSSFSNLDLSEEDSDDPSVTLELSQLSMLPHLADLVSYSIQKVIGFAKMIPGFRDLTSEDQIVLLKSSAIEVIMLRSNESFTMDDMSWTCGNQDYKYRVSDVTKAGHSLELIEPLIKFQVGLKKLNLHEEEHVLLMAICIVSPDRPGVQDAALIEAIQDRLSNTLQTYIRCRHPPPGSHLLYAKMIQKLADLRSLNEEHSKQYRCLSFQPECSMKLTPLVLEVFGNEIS
Sequence of E-selectin (Homo sapiens) (P16581 whole entry, looked up): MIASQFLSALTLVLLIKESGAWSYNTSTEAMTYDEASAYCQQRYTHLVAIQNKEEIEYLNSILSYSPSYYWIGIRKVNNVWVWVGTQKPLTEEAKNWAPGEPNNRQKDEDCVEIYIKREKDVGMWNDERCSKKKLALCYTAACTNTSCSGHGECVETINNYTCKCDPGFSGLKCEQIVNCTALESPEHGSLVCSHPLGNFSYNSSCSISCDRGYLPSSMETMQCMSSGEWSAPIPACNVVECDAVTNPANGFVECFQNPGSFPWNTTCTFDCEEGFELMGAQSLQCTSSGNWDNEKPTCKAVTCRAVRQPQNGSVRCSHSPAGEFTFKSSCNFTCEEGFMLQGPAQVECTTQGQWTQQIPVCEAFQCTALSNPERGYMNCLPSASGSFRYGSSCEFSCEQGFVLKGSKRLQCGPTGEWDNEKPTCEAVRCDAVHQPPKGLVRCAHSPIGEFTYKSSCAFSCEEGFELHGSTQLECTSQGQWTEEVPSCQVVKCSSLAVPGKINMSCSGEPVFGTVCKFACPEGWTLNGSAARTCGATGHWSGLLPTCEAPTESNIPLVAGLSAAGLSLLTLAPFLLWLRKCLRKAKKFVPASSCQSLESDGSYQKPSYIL
Sequence of Retinoic acid receptor RXR-alpha (Homo sapiens) (P19793 whole entry, looked up, the tested form may be a part): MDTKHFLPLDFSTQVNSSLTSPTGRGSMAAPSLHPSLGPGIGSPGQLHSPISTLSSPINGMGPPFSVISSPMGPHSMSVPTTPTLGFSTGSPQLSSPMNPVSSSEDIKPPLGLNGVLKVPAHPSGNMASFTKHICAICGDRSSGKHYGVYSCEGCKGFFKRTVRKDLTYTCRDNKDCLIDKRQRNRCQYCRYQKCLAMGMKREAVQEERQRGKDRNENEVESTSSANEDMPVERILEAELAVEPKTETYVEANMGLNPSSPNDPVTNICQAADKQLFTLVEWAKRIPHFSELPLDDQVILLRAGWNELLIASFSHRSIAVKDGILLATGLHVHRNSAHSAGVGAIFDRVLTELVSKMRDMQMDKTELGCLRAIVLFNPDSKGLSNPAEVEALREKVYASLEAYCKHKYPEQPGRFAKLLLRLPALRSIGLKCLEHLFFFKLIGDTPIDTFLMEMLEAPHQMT
Sequence of human RAR-related Orphan Receptor beta (RORb), RORB (gene 6096) (Q92753 whole entry, looked up, the tested form may be a part): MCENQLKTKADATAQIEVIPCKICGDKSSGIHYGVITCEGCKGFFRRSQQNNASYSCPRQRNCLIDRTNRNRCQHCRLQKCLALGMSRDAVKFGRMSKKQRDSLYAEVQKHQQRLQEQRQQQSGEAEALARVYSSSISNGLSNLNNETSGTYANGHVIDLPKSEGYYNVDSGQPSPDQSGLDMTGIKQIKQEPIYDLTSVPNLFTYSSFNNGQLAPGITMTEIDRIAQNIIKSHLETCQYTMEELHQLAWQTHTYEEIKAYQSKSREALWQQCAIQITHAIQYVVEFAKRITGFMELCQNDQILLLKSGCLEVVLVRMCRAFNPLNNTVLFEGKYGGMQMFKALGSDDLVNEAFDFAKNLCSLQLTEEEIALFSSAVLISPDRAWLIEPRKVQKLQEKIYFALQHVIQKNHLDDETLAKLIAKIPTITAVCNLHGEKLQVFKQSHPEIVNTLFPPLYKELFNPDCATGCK
Sequence of human Thyroid Receptor alpha (THRa1), THRA (gene 7067) (P10827 whole entry, looked up, the tested form may be a part): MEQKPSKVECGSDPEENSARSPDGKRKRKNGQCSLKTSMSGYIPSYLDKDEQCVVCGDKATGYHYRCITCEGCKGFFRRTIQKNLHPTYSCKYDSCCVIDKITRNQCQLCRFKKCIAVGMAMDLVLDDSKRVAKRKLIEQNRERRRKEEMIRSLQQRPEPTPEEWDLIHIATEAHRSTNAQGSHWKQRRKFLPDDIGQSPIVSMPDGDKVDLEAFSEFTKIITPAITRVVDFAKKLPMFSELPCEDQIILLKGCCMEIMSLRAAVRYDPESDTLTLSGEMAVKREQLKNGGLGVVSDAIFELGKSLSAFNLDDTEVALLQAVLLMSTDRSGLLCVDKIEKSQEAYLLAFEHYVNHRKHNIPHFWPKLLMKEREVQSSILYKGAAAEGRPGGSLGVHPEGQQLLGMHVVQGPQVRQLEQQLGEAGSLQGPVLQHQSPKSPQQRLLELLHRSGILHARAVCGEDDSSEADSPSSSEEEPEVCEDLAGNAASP
Sequence of human Retinoid X Receptor beta (RXRb), RXRB (gene 6257) (P28702 whole entry, looked up, the tested form may be a part): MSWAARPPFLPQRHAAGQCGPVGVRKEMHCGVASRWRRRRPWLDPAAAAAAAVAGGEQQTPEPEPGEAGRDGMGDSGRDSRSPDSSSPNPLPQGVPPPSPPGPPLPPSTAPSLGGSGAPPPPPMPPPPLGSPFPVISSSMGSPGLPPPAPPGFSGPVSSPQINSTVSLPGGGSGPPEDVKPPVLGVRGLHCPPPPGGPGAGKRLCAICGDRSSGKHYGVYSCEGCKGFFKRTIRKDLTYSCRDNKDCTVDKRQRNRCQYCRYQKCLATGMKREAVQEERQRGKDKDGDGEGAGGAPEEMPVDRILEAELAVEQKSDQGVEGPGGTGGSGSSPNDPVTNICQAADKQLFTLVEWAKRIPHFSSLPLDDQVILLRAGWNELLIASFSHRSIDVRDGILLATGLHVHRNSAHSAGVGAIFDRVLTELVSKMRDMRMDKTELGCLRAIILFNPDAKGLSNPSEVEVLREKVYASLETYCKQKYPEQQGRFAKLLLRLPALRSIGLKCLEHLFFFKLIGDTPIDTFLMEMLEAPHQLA
Sequence of human RAR-related Orphan Receptor gamma (RORg), RORC (gene 6097) (P51449 whole entry, looked up, the tested form may be a part): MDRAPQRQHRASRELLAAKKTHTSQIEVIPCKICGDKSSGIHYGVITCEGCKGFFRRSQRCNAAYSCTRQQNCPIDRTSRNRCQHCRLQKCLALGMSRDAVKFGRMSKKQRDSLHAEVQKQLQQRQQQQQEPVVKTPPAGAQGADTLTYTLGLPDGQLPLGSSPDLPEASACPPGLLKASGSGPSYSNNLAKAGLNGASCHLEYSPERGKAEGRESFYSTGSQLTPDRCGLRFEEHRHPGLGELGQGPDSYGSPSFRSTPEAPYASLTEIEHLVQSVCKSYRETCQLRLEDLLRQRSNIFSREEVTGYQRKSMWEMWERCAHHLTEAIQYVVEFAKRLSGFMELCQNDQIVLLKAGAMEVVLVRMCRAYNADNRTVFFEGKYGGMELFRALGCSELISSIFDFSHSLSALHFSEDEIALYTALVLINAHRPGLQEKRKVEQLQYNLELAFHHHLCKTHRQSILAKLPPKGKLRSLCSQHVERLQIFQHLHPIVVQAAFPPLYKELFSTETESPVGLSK

CCCSP(=O)(OCC)Oc1ccc(Br)cc1Cl (stereo not drawn)
active: [6] 28.9 µM | [10] 22.6 µM | [13] 32.3 µM | [14] 22.8 µM | [15] 15.4 µM
not listed: [17] | [18] | [19] | [20]
inactive: all other assays above

COP(=O)(NC(C)=O)SC (stereo not drawn)
active: [10] 5.17 µM
not listed: [20]
inactive: all other assays above

O=[N+]([O-])c1cc(C(F)(F)F)c(Cl)c([N+](=O)[O-])c1Nc1ncc(C(F)(F)F)cc1Cl
inactive: [1] | [2] | [17] | [18] | [19] | [9] | [10]
active: [3] 1.47 µM and 3.24 µM | [4] 1.95 µM and 6.28 µM | [5] 3.5 µM and 4.23 µM | [6] 738 nM and 3.46 µM | [7] 3.36 µM and 4.25 µM | [8] 3.73 µM and 5.09 µM | [10] 1.49 µM | [11] 3.93 µM | [12] 1.5 µM and 2.12 µM | [13] 1.18 µM and 2.13 µM | [14] 1 µM and 2.39 µM | [15] 1.79 µM and 4.1 µM | [16] 774 nM and 2.49 µM

Cc1nn(-c2cc(NS(C)(=O)=O)c(Cl)cc2Cl)c(=O)n1C(F)F
not listed: [18]
inactive: all other assays above

COP(=O)(OC)SCn1c(=O)oc2cc(Cl)cnc21
active: [3] 20 µM | [20] 25.1 µM | [7] 11.3 µM | [10] 20 µM | [12] 39 µM | [13] 17.5 µM
inactive: all other assays above

CCOP(=O)(SC(C)CC)N1CCSC1=O (stereo not drawn)
not listed: [2] | [17] | [18] | [19]
inactive: all other assays above

Nc1nc(N)nc(NC2CC2)n1
not listed: [2] | [9] | [19] | [20]
inactive: all other assays above

O=C(O)c1cc(Oc2ccc(C(F)(F)F)cc2Cl)ccc1[N+](=O)[O-]
active: [12] 9.8 µM
not listed: [1] | [9]
inactive: all other assays above

CN1COCN(Cc2cnc(Cl)s2)C1=N[N+](=O)[O-]
not listed: [1] | [20]
inactive: all other assays above

CCOP(=O)(NC(C)C)Oc1ccc(SC)c(C)c1 (stereo not drawn)
not listed: [9] | [19] | [20]
inactive: all other assays above

CC(C1CC1)C(O)(Cn1cncn1)c1ccc(Cl)cc1 (stereo not drawn)
not listed: [9] | [19] | [20]
inactive: all other assays above

CCOP(=S)(OCC)OC(Cl)C(Cl)(Cl)Cl (stereo not drawn)
active: [3] 14.7 µM | [10] 14.9 µM | [12] 39.8 µM | [13] 29.4 µM | [14] 12.4 µM
not listed: [2] | [9] | [20]
inactive: all other assays above
